# Source: the supplement of paper PMC10981050
# Values joined by “and” are separate entries in the source; they are usually repeats but may differ in a detail not shown here. Identical values can stand only once. Counter-ions that a name gives are not always drawn.
# System: K562
# Test: cell viability relative to vehicle control; higher = less cytotoxic
# Details: 10 µM; SRSF2 genotype: SRSF2 P95H/wt
# Procedure, shortened: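 Screening covered the Selleck bioactive, kinase and epigenetic probe libraries, less identity-inconsistent compounds, on CRISPR-edited mutant clones and isogenic wild-type clones of four leukaemia lines. Cells, at 2000 per well in 50 µL medium, received a single 10 µM acoustically dispensed dose. After 48 h the supernatant was removed and CellTiter-Glo luminescence was read. Viability was analysed in Genedata Screener as percent of the on-plate vehicle control.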
row,SMILES,cell viability
1,CO[C@H]1/C=C/O[C@@]2(C)Oc3c(C)c(O)c4c(O)c(c(/C=N/N5CCN(C6CCCC6)CC5)c(O)c4c3C2=O)NC(=O)/C(C)=C\C=C\[C@H](C)[C@H](O)[C@@H](C)[C@@H](O)[C@@H](C)[C@H](OC(C)=O)[C@@H]1C [Rifapentine],87.7% and 92.5%
2,O=C1NC(=O)/C(=C/c2ccc3c(c2)OC(F)(F)O3)S1,103% and 97.1%
3,CCOC(=O)c1ccc(N)cc1 [Benzocaine],92% and 83.9%
4,Cn1nc(C(C)(C)C)cc1C(=O)N[C@@H](Cc1cccc(Cl)c1)C(=O)NCC#N [Cathepsin Inhibitor 1],93.5% and 89.9%
5,Cc1c(C(=O)Nc2ccc(N3CCC(N4CCOCC4)CC3)c(C#N)c2)cnn1-c1ccc(Cl)cc1,8.99% and 14.7%
6,CCOC(=O)[C@H](CCc1ccccc1)N[C@@H](C)C(=O)N(CC(=O)O)C1Cc2ccccc2C1 [Delapril Hydrochloride],100% and 97.5%
7,CC1(C)[C@@H](O[C@H]2O[C@H](C(=O)O)[C@@H](O)[C@H](O)[C@H]2O[C@@H]2O[C@H](C(=O)O)[C@@H](O)[C@H](O)[C@H]2O)CC[C@]2(C)[C@H]3C(=O)C=C4[C@@H]5C[C@@](C)(C(=O)O)CC[C@]5(C)CC[C@@]4(C)[C@]3(C)CC[C@@H]12 [Ammonium Glycyrrhizate],97.4% and 102%
8,"CCNC(=O)c1noc(-c2cc(C(C)C)c(O)cc2O)c1-c1ccc(CN2CCOCC2)cc1 [Luminespib (AUY-922, NVP-AUY922)]",16.9% and 29.2%
9,C=CCc1cc(OC)c(O)c(C(=O)NCCO)c1 [Alibendol],100% and 103%
